According to PubChem BioAssay:

Experiment: inhibitors of polyQ protein aggregation (AID 1604)
Conditions: polyglutamine-induced protein aggregation inhibition assay; stronger effect = higher value; concentration not given here

Row | SMILES | inhibition of aggregation [%]
1 | NC(=O)c1ccc[n+]([C@@H]2O[C@H](COP(=O)([O-])OP(=O)(O)OC[C@H]3O[C@@H](n4cnc5c(N)ncnc54)[C@H](O)[C@@H]3O)[C@@H](O)[C@H]2O)c1 | 63.6
2 | Cn1c(=O)[nH]c2ncn(C)c2c1=O | 52.4
3 | Cc1cc(C(C)(C)CC(C)(C)C)ccc1OCCOCC[N+](C)(C)Cc1ccccc1 | 63.9
4 | Cn1c(=O)c2[nH]c(C3CCCC3)nc2n(C)c1=O | -13.7
5 | CC(=O)N1CCN(c2ccc(OCC3CO[C@](Cn4ccnc4)(c4ccc(Cl)cc4Cl)O3)cc2)CC1 (stereo not given in full) | 88.5
6 | CN[C@H](CC(=O)O)C(=O)O | 80.3
7 | CN1CCc2cccc3c2C1Cc1ccc(O)c(O)c1-3 (stereo not given) | 85.7
8 | COc1c2ccoc2cc2oc(=O)ccc12 | 80.3
9 | C=C1c2c(Cl)ccc(O)c2C(O)=C2C(=O)[C@]3(O)C(O)=C(C(N)=O)C(=O)[C@@H](N(C)C)[C@@H]3[C@@H](O)[C@H]12 | 84.6
10 | CC(CN(C)C)CN1c2ccccc2Sc2ccccc21 (stereo not given) | 52.6
11 | CC(C(=O)O)c1ccc(N2Cc3ccccc3C2=O)cc1 (stereo not given) | 83.7
12 | O=c1cc(-c2ccccc2)oc2c(O)c(O)ccc12 | 81.7
13 | CN1CCc2c(c3ccccc3n2Cc2ccccc2)C1 | 26.7
14 | NC(N)=NCCCCN=C(N)N | 83.3
15 | NCCCCN | 70.6
16 | Cc1cc(/C=C/c2ccc3cc(N(C)C)ccc3[n+]2C)c(C)n1-c1ccccc1 | -12.8
17 | NCCSSCCN | 47.1
18 | CC1(C)S[C@@H]2[C@H](NC(=O)Cc3ccccc3)C(=O)N2[C@H]1C(=O)O | 16.8
19 | CN(C)CCOC(c1ccccc1)c1ccccc1 (tested in a mixture with another compound) | 69.8
20 | Oc1cc(O)c2c(c1)O[C@H](c1ccc(O)c(O)c1)[C@@H](O)C2 | 63.2
21 | C1N2CN3CN1CN(C2)C3 | 27.8
22 | COc1cc(S(C)=O)ccc1-c1nc2ncccc2[nH]1 (stereo not given) | 3.24
23 | NCCCS(=O)(=O)O | 80.3
24 | COC(=O)[C@H]1[C@H]2C[C@H]3c4[nH]c5ccccc5c4CCN3C[C@H]2CC[C@@H]1O | 75.9
25 | C[N+](C)(C)CC(O)CC(=O)O (stereo not given) | 88.8

Experiment: enhancers of glutamate uptake in motor neurons, MN-1 cell line (AID 1612);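 also: 0% = mean of DMSO vehicle wells on each plate; positive means more glutamate uptake than control and negative means less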
Conditions: MN-1 motor neuron cells, stronger effect = higher value

Row | SMILES | glutamate uptake change [%]
26 | NC(=O)c1ccc[n+]([C@@H]2O[C@H](COP(=O)([O-])OP(=O)(O)OC[C@H]3O[C@@H](n4cnc5c(N)ncnc54)[C@H](O)[C@@H]3O)[C@@H](O)[C@H]2O)c1 | 28.3
27 | Cn1c(=O)[nH]c2ncn(C)c2c1=O | 1.28
28 | Cc1cc(C(C)(C)CC(C)(C)C)ccc1OCCOCC[N+](C)(C)Cc1ccccc1 | 10.8
29 | Cn1c(=O)c2[nH]c(C3CCCC3)nc2n(C)c1=O | 10.7
30 | CC(=O)N1CCN(c2ccc(OCC3CO[C@](Cn4ccnc4)(c4ccc(Cl)cc4Cl)O3)cc2)CC1 (stereo not given in full) | -8.61
31 | CN[C@H](CC(=O)O)C(=O)O | -1.67
32 | CN1CCc2cccc3c2C1Cc1ccc(O)c(O)c1-3 (stereo not given) | 14
33 | COc1c2ccoc2cc2oc(=O)ccc12 | -26.6
34 | C=C1c2c(Cl)ccc(O)c2C(O)=C2C(=O)[C@]3(O)C(O)=C(C(N)=O)C(=O)[C@@H](N(C)C)[C@@H]3[C@@H](O)[C@H]12 | 0.44
35 | CC(CN(C)C)CN1c2ccccc2Sc2ccccc21 (stereo not given) | -15.4
36 | CC(C(=O)O)c1ccc(N2Cc3ccccc3C2=O)cc1 (stereo not given) | -13.2
37 | O=c1cc(-c2ccccc2)oc2c(O)c(O)ccc12 | 0.12
38 | CN1CCc2c(c3ccccc3n2Cc2ccccc2)C1 | -0.3
39 | NC(N)=NCCCCN=C(N)N | 11.5
40 | NCCCCN | 0.99
41 | Cc1cc(/C=C/c2ccc3cc(N(C)C)ccc3[n+]2C)c(C)n1-c1ccccc1 | -15.7
42 | NCCSSCCN | 15.5
43 | CC1(C)S[C@@H]2[C@H](NC(=O)Cc3ccccc3)C(=O)N2[C@H]1C(=O)O | 6.9
44 | CN(C)CCOC(c1ccccc1)c1ccccc1 (tested in a mixture with another compound) | -19.1
45 | Oc1cc(O)c2c(c1)O[C@H](c1ccc(O)c(O)c1)[C@@H](O)C2 | 14.1
46 | C1N2CN3CN1CN(C2)C3 | -31.9
47 | COc1cc(S(C)=O)ccc1-c1nc2ncccc2[nH]1 (stereo not given) | 3.5
48 | NCCCS(=O)(=O)O | 3.02
49 | COC(=O)[C@H]1[C@H]2C[C@H]3c4[nH]c5ccccc5c4CCN3C[C@H]2CC[C@@H]1O | 41.8
50 | C[N+](C)(C)CC(O)CC(=O)O (stereo not given) | -5.62

Experiment: reducers of polyQ inclusions in PC12 cells, cell-based, NGF-treated PC12, GFPQ80 (AID 1614);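 also: lower means fewer inclusions and 0 means no inclusions at all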
Conditions: PC12 NGF-treated GFP-polyQ80 inclusion reduction

Row | SMILES | inclusion score
51 | NC(=O)c1ccc[n+]([C@@H]2O[C@H](COP(=O)([O-])OP(=O)(O)OC[C@H]3O[C@@H](n4cnc5c(N)ncnc54)[C@H](O)[C@@H]3O)[C@@H](O)[C@H]2O)c1 | 2
52 | Cn1c(=O)[nH]c2ncn(C)c2c1=O | 2
53 | Cn1c(=O)c2[nH]c(C3CCCC3)nc2n(C)c1=O | 1.5
54 | CN[C@H](CC(=O)O)C(=O)O | 2
55 | CN1CCc2cccc3c2C1Cc1ccc(O)c(O)c1-3 (stereo not given) | 2
56 | COc1c2ccoc2cc2oc(=O)ccc12 | 2
57 | C=C1c2c(Cl)ccc(O)c2C(O)=C2C(=O)[C@]3(O)C(O)=C(C(N)=O)C(=O)[C@@H](N(C)C)[C@@H]3[C@@H](O)[C@H]12 | 1
58 | CC(C(=O)O)c1ccc(N2Cc3ccccc3C2=O)cc1 (stereo not given) | 2.5
59 | O=c1cc(-c2ccccc2)oc2c(O)c(O)ccc12 | 1.5
60 | NC(N)=NCCCCN=C(N)N | 2
61 | NCCCCN | 2
62 | NCCSSCCN | 2
63 | CC1(C)S[C@@H]2[C@H](NC(=O)Cc3ccccc3)C(=O)N2[C@H]1C(=O)O | 2
64 | CN(C)CCOC(c1ccccc1)c1ccccc1 (tested in a mixture with another compound) | 2
65 | Oc1cc(O)c2c(c1)O[C@H](c1ccc(O)c(O)c1)[C@@H](O)C2 | 2
66 | C1N2CN3CN1CN(C2)C3 | 2
67 | COc1cc(S(C)=O)ccc1-c1nc2ncccc2[nH]1 (stereo not given) | 2
68 | NCCCS(=O)(=O)O | 2
69 | COC(=O)[C@H]1[C@H]2C[C@H]3c4[nH]c5ccccc5c4CCN3C[C@H]2CC[C@@H]1O | 2
70 | C[N+](C)(C)CC(O)CC(=O)O (stereo not given) | 2
